About 64,000 (15%) of roughly 420,000 compounds were called active. Roughly 27% stayed inconclusive and do not appear here. A selection follows. Values without a mark were called inactive. Calls follow the shape of the dose curve; as a rule, active = well fitted inhibition curve with a large enough effect; inconclusive = small, poorly fitted or top-dose-only effect; inactive = flat fitted curve, though single readings scatter.
Assay: qHTS for Inhibitors of human tyrosyl-DNA phosphodiesterase 1 (TDP1): qHTS in cells in absence of CPT; also: nearly all actives have a fitted effect of over 55% in size
Conditions: DT40 Tdp1-/- hTDP1 cells, no CPT, ATP luminescence, 48 h; activity change, negative = growth inhibition: at 46.2 µM (top of the series)
Procedure, shortened: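 DT40 Tdp1-/-;hTDP1 cells, no CPT (DMSO vehicle only), 400 cells/well; compounds pin-transferred; ≥48 hr, 37 °C; CellTiter-Glo 30 min RT dark, luminescence read.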
% is scaled to controls: 0 for no effect and ±100 for the full control effect; potency is read from the fitted curve at half-maximal effect.

SMILES | activity change, negative = growth inhibition | Potency
CC(Oc1ccc(F)cc1F)C(=O)/C=C/N(C)C (centres undefined) | -3.1% | 
COc1ccc(C(c2nnnn2C2CCCC2)N2CCN(C/C=C/c3ccccc3)CC2)cc1 (centres undefined) |  | 16.4 µM (active)
O=C(NCC(=O)N1CCC2(CC1)NCCc1[nH]cnc12)c1ccc(Br)cc1 | 15.7% | 
Cn1nc(C(F)(F)F)c2cc(C(=O)N3CCOCC3)sc21 | -9.2% | 
Cc1ccc(NC(=O)NNC(=O)c2sccc2-n2cccc2)cc1 | -19.7% | 
COc1ccccc1N(C)C(=O)c1cc(S(=O)(=O)N2CCc3ccccc32)cn1C |  | 25.9 µM (active)
O=S(=O)(c1cccs1)N1CCc2ccccc2C1 | -11.7% | 
Clc1ccc(Nc2ncnc3c2nnn3Cc2ccccc2)cc1 | -17.1% | 
O=Cc1ccc(Oc2cccc(C(F)(F)F)c2)nc1 | -4.01% | 
Cc1cnc(C)c(-c2cc(F)c3c(c2)CC(CNC(=O)c2cccc(Cn4cccn4)c2)O3)n1 (centres undefined) | -26.2% | 
Cn1nccc1NC(=O)CC(CC(=O)O)c1ccccc1 (centres undefined) | 2.44% | 
COc1ccc(NC(=S)NCCNC(C)=O)cc1 | -9.69% | 
C[C@@H]1CN([C@@H](C)CO)C(=O)CCCn2nncc2CO[C@H]1CN(C)C(=O)Nc1ccc(C(F)(F)F)cc1 | -17.4% | 
CCC(C)N1CC(=O)N2Cc3[nH]c4ccccc4c3C[C@H]2C1=O (some centres undefined) | -16.6% | 
COc1ccc(-n2nc(C(=O)NCCc3ccc(Cl)cc3)c3c4ccccc4n(C)c3c2=O)cc1Cl |  | 13 µM (active)
COc1ccc(-c2noc(CSc3nnc(-c4ccccc4)n3-c3ccc(F)cc3)n2)c(OC)c1 |  | 20.6 µM (active)
COc1ccc(S(=O)(=O)N2CCOCC2)cc1NC(=O)CSc1ncnc2ccccc12 | 22.5% | 
O=C(NCc1ccccc1)[C@H]1C[C@@H]1[C@H](NP(=O)(c1ccccc1)c1ccccc1)c1ccccc1 |  | 20.6 µM (active)
CCN(CC)S(=O)(=O)c1ccc(NC(=O)CN(c2cccc(F)c2)S(C)(=O)=O)cc1 | -17.4% | 
Cc1cc(C)n(S(=O)(=O)c2cccc([N+](=O)[O-])c2)n1 | -14.9% | 
O=C(NCCN1CCOCC1)c1cccc(S(=O)(=O)Nc2ccc(F)cc2)c1 | -15.8% | 
O=C(CCCOc1ccccc1)NNC(=O)c1ccc(Cl)cc1 | 5.41% | 
CSc1nc2sc3c(c2c(=O)[nH]1)CCc1ccccc1-3 | -1.5% | 
CCn1c(Cc2ccccc2)nnc1SCC(=O)Nc1ccccc1 | -13% | 
CC1(C)CC(=O)C=C(NCCCNC2CCCCC2)C1 | -0.22% | 
O=C(COC(=O)c1n[nH]c2ccccc12)NCc1ccccc1 | -3.5% | 

SMILES | activity change, negative = growth inhibition | Potency
O=C(COC(=O)c1c(Cl)cccc1Cl)Nc1cccc(S(=O)(=O)NC2=NCCCCC2)c1 | 13.1% | 
Cc1nn(C(C)C(=O)N2CCOCC2)c(=O)c2nn(-c3ccccc3)c(C)c12 (centres undefined) | 10.9% | 
COc1ccc(N2CCN(CCNC(=O)Nc3cc(Cl)ccc3Cl)CC2)cc1 | -3.29% | 
CCOc1cnc(C(=O)NNC(=O)c2ccccc2Br)o1 | 1.36% | 
CCOC(=O)c1ccc(NC(=O)c2c(N)n(C)c(=O)[nH]c2=O)cc1 | -0.401% | 
NC(=O)C(=O)N/N=C/c1ccc([N+](=O)[O-])o1 |  | 15 µM (active)
CN1CCC2(CC1)CCN(S(=O)(=O)c1ccccc1)CC2 | 1.52% | 
Cc1noc(C)c1NC(=O)Nc1ccc2c(c1)C(=O)N([C@H](C)CO)C[C@H](C)[C@@H](CN(C)C(=O)Nc1ccccc1)O2 | -1.47% | 
CCOc1ccc(OCC)c(-c2c(=O)n(OCc3ccc(Cl)cc3)c3ccccc3[n+]2[O-])c1 |  | 8.2 µM (active)
CC1CC(=NNC(=O)C2COc3ccccc3O2)CC(C)(C)C1 (centres undefined) | -27.9% | 
Cc1ccc(-c2nc3ccccc3[nH]c2=O)cc1 | 8.47% | 
CC1(C)OC(=O)C2=C(CC(c3ccccc3)OC2CCc2ccccc2)O1 (centres undefined) |  | 23.1 µM (active)
Cc1c(Cl)cccc1NC(=S)N(Cc1ccccc1)Cc1cccnc1 | -1.9% | 
O=C1CCCN1C(=O)COc1ccc([N+](=O)[O-])cc1 | -7.57% | 
CCOC(=O)c1c(-c2ccccc2)oc2ccc(OCC(=O)NN)cc12 | 1.78% | 
O=C(CSc1ncnc2c1oc1ccccc12)NC1CCCC1 | -11.6% | 
Cc1ccc(C(c2sc3nc(C)nn3c2O)N2CCN(c3ccccc3)CC2)cc1 (centres undefined) | -13.8% | 
COc1ccc(CNC(=O)C2CCN(C(=O)c3ccco3)CC2)cc1 | -7.38% | 
COc1cc(OC)cc(-c2nc3ccccc3c(=O)n2NC(=O)c2cccnc2Cl)c1 | -13.2% | 
COc1ccc(CNc2nc3c(c(=O)[nH]c(=O)n3C)n2Cc2ccccc2)cc1 | 5.15% | 
COc1cc(/C=N/NC(=O)CNC(=O)c2ccncc2)ccc1OC(C)=O | 5.66% | 
Cc1cccc(C)c1NC(=O)Nc1ccccc1-n1ccnc1 | 2.52% | 
CN(C)S(=O)(=O)c1ccc(C(=O)NCC2(N3CCOCC3)CCCCC2)cc1 | 8.02% | 
CCNC(=O)C1(C)CCN(Cc2ccc(C(=O)OCC)o2)C1 (centres undefined) | -13.3% | 
CC1CCc2c(sc3c2C2=NS(=O)(=O)CCN2C=N3)C1 (centres undefined) | -10.8% | 
Cc1cc([N+](=O)[O-])nn1CC(=O)Nc1ccc(Cc2ccncc2)cc1 | -26.3% | 

SMILES | activity change, negative = growth inhibition | Potency
COCCCNC(=O)COc1cc(C)c(Cl)c(C)c1 | -17.2% | 
Cn1c(SCC(=O)N2CCOCC2)nnc1-c1ccc2ncccc2c1 | -28.6% | 
CCOC(=O)N(Cc1ccccc1)C1CC1 | 3.18% | 
CC(C)(CCl)C(=O)Nc1ccc(Sc2ccc(F)cc2)cc1 |  | 7.31 µM (active)
COC(=O)c1cccc(NC(=O)CSc2nc(C)cc(=O)[nH]2)c1 | 1.31% | 
O=C1CS(=O)CN1c1ccc(Oc2ccccc2)cc1 (centres undefined) | -20.1% | 
O=C(Nc1nc2ccc(F)cc2s1)c1nc(SCc2ccccc2F)ncc1Cl | -6.24% | 
Nc1nc(O)c(CC(=O)O)s1 | -6.12% | 
Cn1ncc([N+](=O)[O-])c1C(=O)Nc1cc(Cl)ccc1Cl | -5.68% | 
N#Cc1ccc(-c2cccs2)nc1SCc1ccc(Br)cc1 | -9.03% | 
Cc1ccc(CCCOC(=O)C[N+]2(C)CCCC2)cc1 | -12.4% | 
COc1ccccc1N(CC(=O)N/N=C(\C)c1ccccc1O)S(=O)(=O)c1ccc(C)cc1 |  | 1.64 µM (active)
Cc1ccc(C(=O)Nc2ccc(OCc3cc(=O)n4c5c(sc4n3)CCCC5)cc2)cc1 | -9.99% | 
COc1ccc(CC2c3cc(OC)c(OC)cc3CC[N+]2(C)CCC(=O)OCCCCCOC(=O)CC[N+]2(C)CCc3cc(OC)c(OC)cc3C2Cc2ccc(OC)c(OC)c2)cc1OC (centres undefined) |  | 13 µM (active)
CCOCCCN(C(=O)Cn1nnc(-c2ccc(OC)c(OC)c2)n1)C(CC)C(=O)NC1CCCC1 (centres undefined) | -19.6% | 
CCCCS(=O)(=O)c1oc(-c2cccs2)nc1S(=O)(=O)c1ccccc1 |  | 1.16 µM (active)
Cc1cccc(N2CCN(C(c3ccccc3)c3nnnn3CC3CCCO3)CC2)c1C (centres undefined) |  | 11.6 µM (active)
CC(=O)N1CCc2c(sc(NC(=O)CCS(=O)(=O)c3ccccc3)c2C#N)C1 |  | 14.6 µM (active)
O=C(O)Cc1sc(-c2ccc(C(=O)O)cc2)nc1-c1ccccc1 | 1.9% | 
COc1ccccc1C(C)NC(=O)Cc1ccsc1 (centres undefined) | -6.78% | 
COc1cccc(NC(C)=[N+](C)CCNS(=O)(=O)c2ccc(Cl)cc2)c1 | -23.4% | 
CC(=NNC(=S)N1CCCCCC1)c1ccccn1 |  | 0.0164 µM (active)
COc1ccccc1/C=N/N1CCN(Cc2ccccc2Cl)CC1 | 9.68% | 
CCN1CCN(C2CCCCC2NS(=O)(=O)c2ccc(Cl)cc2)CC1 (centres undefined) | 4.44% | 
COc1cccc(OC)c1CN(C)C(=O)c1cnccc1C(F)(F)F | -0.155% | 
CC1(C(=O)NS(=O)(=O)Cc2cccc(Cl)c2)CCN1C(=O)Cc1ccc(Cl)cc1Cl (centres undefined) | -1.96% | 

SMILES | activity change, negative = growth inhibition | Potency
O=C(Nc1nnc(CCN2CCCCC2)s1)c1cccc(Cl)c1 | -6.55% | 
Cc1ccc(-c2nc(-c3cccnc3)sc2CC(=O)Nc2ccc(C)c(Cl)c2)cc1 |  | 23.1 µM (active)
COc1cc(S(=O)(=O)Nc2ncn[nH]2)ccc1Cl | 0.0265% | 
COC(=O)C1(C)NC(c2ccc(C)cc2)C2C(=O)N(c3ccc(F)cc3)C(=O)C21 (centres undefined) | 5.47% | 
CCCNC(=O)c1ccc(Cl)c(Cl)c1 | -4.07% | 
O=C(NOCc1ccccc1)c1cccc([N+](=O)[O-])c1 | -4.33% | 
CN(C)C(=S)N=c1ssc(=S)n1Cc1ccco1 |  | 1.64 µM (active)
O=C(CN1CCN(S(=O)(=O)c2ccc(Cl)s2)CC1)N1CCCCC1 | -6.5% | 
C/C(=N\Nc1ccc(S(N)(=O)=O)cc1[N+](=O)[O-])c1cccs1 | -0.0475% | 
O=C(CSc1nc2[nH]ncc2c(=O)[nH]1)Nc1ccc(F)cc1 | 1.91% | 
CNC(=O)c1nnc(Cc2ccc(Cl)cc2)o1 | -2.66% | 
COc1ccc(N(CC(=O)NCC2CCCO2)C(=O)CCC(=O)Nc2nccs2)c(OC)c1 (centres undefined) | -20.4% | 
CCOC(=O)[C@H]1[C@H]2COc3ccccc3[C@@H]2N2C(=O)CN(Cc3ccccc3)C(=O)[C@@]12C | -21.1% | 
COc1ccc(CN2CCN(Cc3cn(C)nc3-c3ccccc3)CC2CCO)c(C)c1C (centres undefined) |  | 18.4 µM (active)
CC(=O)N[C@H]1[C@H]([C@H](O)[C@H](O)CO)OC(C(=O)O)=C[C@@H]1O | 7.34% | 
C[C@H](NC(=O)OC(C)(C)C)c1nnc(SCC(N)=O)o1 | 0.895% | 
CCC1S/C(=N/N=C/c2ccco2)NC1=O (centres undefined) | -3.68% | 
O=C1c2ccccc2C(=O)N1CCOc1ccc(F)cc1 | -5.19% | 
Cc1cc(Nc2cccc(C(F)(F)F)c2)nc2ccc(NC(=O)c3ccc(=O)[nH]c3)cc12 |  | 4.61 µM (active)
Cc1ccc(S(=O)(=O)N2CCOCC2)cc1C(=O)OC1CCCCC1=O (centres undefined) | -18.6% | 
CN1CCN(C(=O)/C(=C\c2cccs2)NC(=O)c2cccs2)CC1 | -7.36% | 
COc1cccc(NC(=O)c2ccc(Cn3cc([N+](=O)[O-])cn3)o2)c1 | -26.5% | 
CCCN1CCN(CCCNC(=O)c2ccc3nc(Cc4ccccc4)oc3c2)CC1 | -27.3% | 
COc1cc(OC)cc(-c2nc3nc(C)c(CCC(=O)Nc4ccccc4)c(C)n3n2)c1 |  | 29.1 µM (active)
S=c1[nH]nc(-c2ccco2)n1/N=C/c1ccccc1 | 0.392% | 
Cc1cc(C)nc(N/N=C/c2ccc([N+](=O)[O-])o2)n1 |  | 16.4 µM (active)
